Bioassay records: PubChem, The Scripps Research Institute Molecular Screening Center
hgDAF12 agonist: H. glycines DAF-12 receptor agonists, primary screen, cell-based, luminescence, HEK293, GAL4 fusion, UAS-luciferase; HEK293 GAL4-hgDAF12 UAS-luciferase reporter, agonist luminescence; normalized to butyrate control; 370,000 tested, 1.8% active; Nuclear hormone receptor DAF-12 (Heterodera glycines), GAL4 fusion; activation, % at 6.8 µM;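 active = activation above a cutoff set at the mean of all screened compounds plus 3 SD, cut at about 10% in these data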;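 note: 0% = DMSO wells and 100% = sodium butyrate wells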
DAX1 inh-1: DAX1 (NR0B1) inhibitors on StAR promoter, primary screen, cell-based, luminescence, SF-1 (NR5A1), full-length DAX-1; HEK293T StAR-luciferase reporter, SF-1/DAX-1 repression relief; inhibition, % at 6.8 µM; 370,000 tested, 1.1% active;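 active = inhibition above the mean over all tested compounds plus 3 SD, cut at about 3.6% in these data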;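 note: 0% = DAX-1 cells with DMSO and 100% = cells lacking DAX-1 with DMSO; higher inhibition means more luminescence from relief of DAX-1 repression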
ssDAF-12 act: S. stercoralis DAF-12 nuclear receptor activators, primary screen, cell-based, luminescence, HEK293, GRIP1 co-expression, lit1-tk-luc. HEK293 ssDAF-12/GRIP1 lit1-tk-luc reporter; % of 3 µM dafachronic acid response. activation, % at 6.8 µM. 370,000 tested, 1% active;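 active = activation above the mean over all tested compounds plus 3 SD, cut at about 0.9% in these data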;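 note: 0% = DMSO-only wells and 100% = 3 µM delta7-dafachronic acid wells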
hcDAF12 agonist: H. contortus DAF-12 nuclear receptor activators, primary screen, cell-based, luminescence, HEK293, lit1-tk-luc reporter | 370,000 tested, 1.4% active | HEK293 hcDAF-12 lit1-tk-luc reporter; 0% DMSO, 100% Δ7-dafachronic acid | activation, % at 6.8 µM;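 active = activation above the mean of all tested compounds plus 3 SD, cut at about 5.5% in these data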;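 note: 100% = response to 3 µM Δ7-dafachronic acid high control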
GAA850 FXN act: FXN promoter activators, primary screen, cell-based, luciferase luminescence, HEK293 lucGAA850; HEK293 lucGAA850 FXN promoter luciferase reporter, 24 h; percent of 10 µM SAHA response; activation, % at 6 µM; 360,000 tested, 0.56% active; AID 540364, 2011;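 active = activation above the average of all compounds screened plus 3 SD, cutoff fixed separately per campaign, cut at about 7.5% in these data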;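 note: 0% = DMSO wells and 100% = 10 µM SAHA wells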
DAX1 inh-2: DAX1 (NR0B1) inhibitors, primary screen, cell-based, HEK293, Gal4-DAX1, luciferase luminescence | 340,000 tested, 0.99% active | HEK293 Gal4-DAX1 luciferase reporter | Nuclear receptor subfamily 0 group B member 1 (Homo sapiens), P51843 | AID 504766, 2011 | inhibition, % at 6.75 µM;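 active = inhibition above the mean over all tested compounds plus 3 SD, cut at about 4.2% in these data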;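 note: 0% = DAX1-transfected cells with DMSO and 100% = empty-vector control cells with DMSO; inhibition shows as a rise in luminescence from relieved DAX1 repression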
Target sequence (P51843 207-470 limits assumed): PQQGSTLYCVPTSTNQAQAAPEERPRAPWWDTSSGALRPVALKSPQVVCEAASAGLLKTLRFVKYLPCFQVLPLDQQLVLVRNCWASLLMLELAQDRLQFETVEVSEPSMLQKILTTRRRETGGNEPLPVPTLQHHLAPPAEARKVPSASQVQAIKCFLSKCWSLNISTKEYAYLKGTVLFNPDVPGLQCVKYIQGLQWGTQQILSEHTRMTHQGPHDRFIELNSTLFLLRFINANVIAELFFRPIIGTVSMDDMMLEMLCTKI
GAA30 counter: GAA30 FXN promoter activators, confirmation, counter-screen for GAA850 frataxin promoter activator project, cell-based, luminescence, HEK293, lucGAA30, triplicate | HEK293 lucGAA30 FXN promoter luciferase, 24 h; DMSO = 0%, 5 µM ipriflavone = 100% | 1,900 tested, 66% active | shares compounds with GAA850 FXN act | activation, % at 6 µM;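 active = mean activation above the mean of solvent-only control wells plus 3 SD, cut at about 22% in these data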;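 note: counterscreen of GAA850 promoter hits where activity marks nonselective or luminescence artifacts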
GAA850 confirm: FXN GAA850 promoter activators in reporter cells, confirmation, cell-based, luminescence, HEK293 lucGAA850, triplicate; activation, % at 6 µM; HEK293 lucGAA850 FXN promoter luciferase reporter, 24 h; 100% = activation by SAHA; shares compounds with GAA850 FXN act; 1,900 tested, 86% active;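 active = mean activation above a set limit taken from the primary screen, cut at about 8% in these data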;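 note: 0% = DMSO wells and 100% = 10 µM SAHA wells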
Active calls of the source: *; . = no result shown. A selection: hits, their analogues and other compounds. The true share with any hit is near 4.5%.

SMILES | hgDAF12 agonist | DAX1 inh-1 | ssDAF-12 act | hcDAF12 agonist | GAA850 FXN act | DAX1 inh-2 | GAA30 counter | GAA850 confirm
CCOC1=C2CN(S(=O)(=O)c3ccc(C)cc3)[C@@H](c3ccc(CC)cc3)C[C@H]2[C@H]2C(=O)N(c3ccccc3)C(=O)[C@H]2C1 | -1 | -2 | -2 | 2 | . | . | . | .
COc1cccc(OC)c1C1=CC(=O)C[C@H](c2ccc3c(c2)OCO3)C1 | -1 | 0 | -1 | -1 | -1 | 2 | . | .
CC1CCN(c2ccc(NC(=O)c3ccc([N+](=O)[O-])o3)cc2)CC1 | 6 | -2 | 0 | 0 | 11* | -1 | 80* | 63*
COCc1cc(=O)n2[nH]c(C)c(-c3ccc(Cl)cc3)c2n1 | 13* | -2 | -1 | 0 | 1 | 0 | . | .
CC(=O)Nc1cccc(-c2cc3c(c4c2ccn4C)C2CCC3O2)c1 (stereo unspecified) | -1 | -1 | -2 | 2 | . | . | . | .
C#CCNC(=O)C[C@@H]1C(=O)N2CCCC3=C2[C@@]1(C(=O)OC)CCCC3 | 1 | 0 | -1 | -2 | . | . | . | .
C=CCSc1nc(N)c2c(C)c(C)sc2n1 | 2 | 0 | -1 | 3 | 8.2* | 1 | 55* | 20*
C=C1C(=O)O[C@H]2[C@H]1[C@H](OC(=O)/C(C)=C\C)C[C@]1(CO1)[C@@H]1[C@H](OC(C)=O)C=C(C)[C@]21O | 0 | 0 | -1 | 1 | 12* | 0 | 4 | 17*
CC(Oc1ccccc1)c1nnc(N)s1 (stereo unspecified) | -1 | 0 | -1 | -1 | 1 | 0 | . | .
CN(C)c1nc(N)c([N+](=O)[O-])c(NCc2ccccc2)n1 | 2 | 0 | -1 | -1 | 7.6* | -2 | 69* | 25*
COc1ccnc(Oc2ccc3ccccc3c2)c1C#N | 3 | 1 | -1 | -1 | 8.2* | 1 | 82* | 25*
C[C@H]1CN([C@@H](C)CO)C(=O)c2c(c3ccccc3n2C)-c2ccccc2CO[C@H]1CN(C)Cc1cccc(F)c1 | -1 | -1 | -1 | -1 | 12* | -1 | 23* | 9.9*
COC(=O)[C@]12C[C@H](CC(=O)NCc3cccc(C(F)(F)F)c3)C(=O)N(Cc3ccco3)C1=C[C@H](C1CCCC1)O[C@@H]2C | -3 | -2 | 0 | -3 | . | . | . | .
FC(F)Oc1ccc(C2N=C(c3ccccc3)NO2)cc1 (stereo unspecified) | 13* | 1 | 0 | 4 | 7.9* | 1 | 118* | 41*
Cc1ccc2cc(CCNC(=O)c3ccco3)c(=O)[nH]c2c1 | 6 | 2 | -1 | 1 | 3 | 1 | . | .
CCOC(=O)c1sc(Nc2ccccc2Cl)nc1C | 8 | 2 | -1 | 0 | 9.9* | 0 | 103* | 40*
O=C(COc1ccc(Cl)cc1[N+](=O)[O-])NC1CCCCC1 | 9 | 1 | -1 | 0 | 8.1* | -1 | 85* | 29*
O=C(NC1CCCCN(Cc2cccc(Cl)c2)C1=O)c1ccccc1 (stereo unspecified) | -1 | -2 | -1 | -1 | . | . | . | .
Nc1ccc2nc(-c3cc(Cl)c(N)c(Cl)c3)[nH]c2c1 | 5 | 1 | 0 | 4 | 8.3* | 1 | 160* | 50*
CC(C)OP(=O)(Nc1cccc2ccccc12)OC(C)C | -1 | 0 | -2 | -2 | 12* | -1 | 25* | 12*
COc1ccc(C2CC(=O)N(C)c3ccccc3S2)cc1OC (stereo unspecified) | 7 | 1 | -1 | 5 | 8.4* | 3 | 122* | 45*
Clc1ccc(-c2cc(-c3ccccc3)on2)cc1 | 8 | 1 | 0 | 2 | 4 | 0 | . | .
CC(=O)N1N=C(c2ccc(Br)cc2)CC1c1cn(C)c2ccccc12 (stereo unspecified) | 2 | -1 | 0 | 1 | 1 | 0 | . | .
Cc1ccc(N(O)C(=O)NCCCCNC(=O)N(O)c2ccc(C)cc2)cc1 | -1 | 0 | -1 | 0 | 7.7* | 2 | 59* | 21*
COc1ccc(NC(=S)Nc2cccnc2)c(OC)c1 | -2 | 0 | -1 | -1 | 0 | 2 | . | .
SMILES | hgDAF12 agonist | DAX1 inh-1 | ssDAF-12 act | hcDAF12 agonist | GAA850 FXN act | DAX1 inh-2 | GAA30 counter | GAA850 confirm
Cc1ccc(NC(=O)c2cc(NC(=O)c3ccco3)ccc2N2CCOCC2)cc1Cl | -4 | -1 | -1 | -2 | 0 | -1 | . | .
CCOC(=O)c1c(C)[nH]c(C(=O)CSc2nccc(C)n2)c1C | 10 | 1 | -1 | 1 | 6 | 1 | . | .
C=CCn1c2ccccc2c(=O)c2cc(C#Cc3ccccn3)ccc21 | 6 | 0 | 0 | 0 | 9.0* | 1 | 140* | 44*
S=c1[nH]nc(-c2n[nH]c3c2CCC3)n1N=Cc1c[nH]c2ccccc12 | -5 | 1 | -1 | -1 | . | . | . | .
CCN(C[C@H]1N[C@@](CC)(C(=O)OC)[C@H]2C(=O)N(Cc3ccccc3)C(=O)[C@@H]12)C(=O)COc1ccccc1 | 1 | 0 | -1 | -1 | 8.0* | -1 | 28* | 14*
CC(C)C[C@H]1COc2cc(Br)ccc2S(=O)(=O)N1Cc1cn(Cc2ccc(F)cc2)nn1 | 4 | 1 | -1 | 0 | . | . | . | .
O=C(CC1NCCc2ccccc21)Nc1ccc(Oc2ccccc2)cc1 (stereo unspecified) | -1 | 0 | -1 | -2 | 0 | -1 | . | .
Cn1c(=NC(=O)c2cccc([N+](=O)[O-])c2)sc2ccccc21 | 7 | 3 | 0 | 6 | 9.1* | 1 | 120* | 36*
CCN1C(=O)[C@H]2[C@@H](c3ccc(C)cc3)N3C(=O)N(c4cccc(Cl)c4)C(=O)[C@@]3(CC)[C@H]2C1=O | 6 | -1 | -1 | 0 | 8.2* | -1 | 9 | 7.9*
O=C(c1cccc(F)c1F)N1CCCC(c2nc(-c3cccs3)no2)C1 (stereo unspecified) | 2 | 1 | -1 | -2 | . | . | . | .
CCN(C[C@H]1N[C@@](CC)(C(=O)OC)[C@H]2C(=O)N(Cc3ccccc3)C(=O)[C@@H]12)C(=O)Nc1ccc(Cl)cc1 | -3 | 1 | -1 | 0 | 15* | 0 | 31* | 14*
